Hits are enriched below; roughly 2.4% of the tested compounds scored in any of these assays.
D2 ag-1: agonists of human D2 dopamine receptor (beta-arrestin); P14416; DiscoveRx PathHunter D2 beta-arrestin, luminescence, 90 min; 100% = 57 uM dopamine signal; activation, % (test concentration not listed); 360,000 tested, 0.084% active; AID 624465; in the data active = activation above about 40%; inconclusive = between about 15% and that limit
Target sequence (P14416 whole entry, looked up): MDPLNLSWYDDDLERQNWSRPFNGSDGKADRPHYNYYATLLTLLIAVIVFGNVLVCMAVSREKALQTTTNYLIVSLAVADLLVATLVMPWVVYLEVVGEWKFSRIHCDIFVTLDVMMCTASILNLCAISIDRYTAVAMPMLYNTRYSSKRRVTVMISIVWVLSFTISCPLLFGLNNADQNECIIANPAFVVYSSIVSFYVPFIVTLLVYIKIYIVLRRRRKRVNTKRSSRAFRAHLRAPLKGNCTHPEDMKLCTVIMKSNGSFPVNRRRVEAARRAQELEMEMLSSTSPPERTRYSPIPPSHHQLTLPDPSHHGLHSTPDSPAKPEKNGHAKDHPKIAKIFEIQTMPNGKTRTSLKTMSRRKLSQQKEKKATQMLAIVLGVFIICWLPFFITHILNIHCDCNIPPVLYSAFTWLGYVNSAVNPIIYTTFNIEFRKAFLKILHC
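DiscoveRx PathHunter D2 beta-arrestin cells (2,100/well) attached overnight, then compound-stimulated 90 min at 37 C in HBSS/10 mM HEPES/0.1% Tween-20 buffer; beta-galactosidase complementation read by luminescence after 1 h at ambient temperature. Dopamine 57 uM final (EC100) as control.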
D2 PAM-1: human D2 receptor positive allosteric modulation | P14416 | DiscoveRx D2 beta-arrestin cells, luminescence, 90 min; 100% = 57 uM dopamine signal | potentiation, % (test concentration not listed) | 360,000 tested, 0.23% active | AID 624464; in the data active = potentiation above about 50%; inconclusive = mostly about 30% to 49%
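D2 cells co-treated with compound plus 50 nM dopamine (EC20) for 90 min at 37 deg C to detect potentiation. Beta-arrestin recruitment was read as enzyme-fragment luminescence after 1 h at ambient temperature. Full response was set by 57 uM dopamine.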
D2 ag-2: D2 dopamine receptor (human) agonism; 340,000 tested, 0.53% active; AID 485358; HEK293 T-REx D2 cells, calcium flux agonist mode; activation, % at 2 µM; P14416;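 active = activation over 3 SD above normal in the single-dose calcium agonist read, cut at about 30% in these data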; note: 0% is about no effect
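HEK293 Trex D2 cells, tetracycline-induced, o/n 30 C 5% CO2; no-wash Ca dye, RT 30–90 min; 10-cycle baseline, 23 nl cpd added, kinetic Ca read 180 s; agonist hits = positive Ca response.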
D2 antag: antagonists of human D2 dopamine receptor | P14416 | HEK293 TREx D2 cells, calcium flux, dopamine EC80 | inhibition, % at 10 µM | 340,000 tested, 2% active | AID 485344; in the data active = inhibition above about 30%; inactive = below that, where a call was filed; note: 0% is about no effect
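Calcium mobilization kinetics were recorded at 1 s intervals in tetracycline-induced HEK293 T-REx D2 cells, first for 180 s after compound addition and then 180 s after EC80 dopamine.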
D2 PAM-2: D2 dopamine receptor (human) potentiation; P14416; HEK293 T-REx D2, calcium flux, EC20 dopamine potentiation; potentiation, % at 10 µM; 340,000 tested, 0.34% active;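 active = potentiation over 3 SD above the plate norm, cut at about 30% in these data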; note: 0% is about no effect
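Primary screen. Calcium kinetics in induced HEK293 T-REx D2 cells: compound pre-addition 180 s, EC20 dopamine, 180 s more.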
The depositor's hits bear a star; ? = inconclusive; / = no result shown.

SMILES | D2 ag-1 | D2 PAM-1 | D2 ag-2 | D2 antag | D2 PAM-2
Cc1cc(NC(=O)c2cc(-c3ccccc3Cl)nc3ccccc23)no1 | -3 | -10 | -1 | -11 | 32*
Cc1cc(/C=C2\SC(=Nc3ccc(F)cc3)NC2=O)c(C)n1-c1ccc(S(N)(=O)=O)cc1 | -2 | -6 | 2 | 38* | 0
O=C(CCc1ccccc1)NC(=S)Nc1cccc(Br)c1 | ? | 80* | 0 | -5 | 6
Cc1ccc(CN2CCC(NC(=O)c3ccccc3)CC2)cc1 | -1 | -22 | 0 | 90* | -24
CCOc1ccc(OCC)c(NS(=O)(=O)c2c(C(=O)N3CCCCCC3)c(C)n(C)c2C)c1 | / | / | / | / | -8
CC(=O)Nc1ccc(S(=O)(=O)N(C2=NCC(C)S2)c2ccccc2)cc1 (stereo unspecified) | 1 | -43 | 0 | 51* | -6
COC(=O)c1ccc(OCC(O)CN2CCN(C(=O)c3ccco3)CC2)cc1 (stereo unspecified) | ? | 22 | 0 | 11 | 6
COc1ccccc1N1CCN(S(=O)(=O)CCNC(=O)COc2ccccc2)CC1 | 0 | -17 | / | / | /
CN1/C(=C\C=C2/SC(=S)N(CC(=O)O)C2=O)C(C)(C)c2ccccc21 | -10 | -27 | 97* | 12 | -8
O=C(c1ccc(Cl)cc1)c1coc2ccc(O)cc12 | -3 | -3 | 0 | 35* | 0
COc1ccccc1CN1CC(C(=O)N2CCN(c3ccc(F)cc3)CC2)CC1=O (stereo unspecified) | 0 | -11 | -1 | -9 | 32*
O=C(COC(=O)COc1ccccc1)NC12CC3CC(CC(C3)C1)C2 | -2 | -4 | 0 | 34* | 19
O=C(Nc1ccccc1)c1nc[nH]c1C(=O)N1CCc2ccccc2C1 | 2 | -18 | 0 | 10 | -27
CCC(=O)N1CCc2cc(Br)cc(S(=O)(=O)CCC(=O)NCc3cccc(OC)c3)c21 | / | / | 0 | / | -6
OCCN1CCN(CCCN2c3ccccc3Sc3ccc(Cl)cc32)CC1 | 1 | -30 | 1 | 86* | -29
CC(=O)Oc1ccc(N2C(=O)C3C4C=CC(CC4)C3C2=O)cc1[N+](=O)[O-] (stereo unspecified) | -4 | -7 | -1 | 62* | 15
CC(C)(C)C(=O)COC(=O)c1c2c(nc3ccccc13)CCC2 | -5 | -8 | -1 | -4 | 39*
CC1=C(C(=O)Nc2ccccc2C)C(c2cccnc2)n2nc(SCc3ccccc3F)nc2N1 (stereo unspecified) | / | / | -1 | / | 4
CN1CCc2nc(SCCOc3ccccc3)c(C#N)cc2C1 | -3 | -23 | 0 | 31* | /
CN(C)S(=O)(=O)n1cnc([C@H]2c3c(ncn3Cc3ccccc3)C[C@H]3COC(=O)[C@@H]32)c1 | -5 | -3 | 0 | -1 | 10
O=C(NC1CC2CCC(C1)N2Cc1ccccc1)c1ccccc1Br (stereo unspecified) | 1 | -82 | 0 | 67* | -22
O=C1CSC2(C(=O)N(Cc3c(F)cccc3Cl)c3ccccc32)N1c1ccc(F)c(F)c1 (stereo unspecified) | / | / | / | / | 4
c1ccc2oc(-c3csc(N4CCOCC4)n3)cc2c1 | -1 | -1 | 0 | -7 | 31*
COc1ccc(CCNC(=O)CCc2cn(Cc3ccccc3Cl)c3ccccc23)c(OC)c1 | / | / | 1 | / | 3
O=C(CN1CCc2ccccc2C1)Nc1ccc(F)cc1 | 1 | -3 | 0 | -6 | 7
SMILES | D2 ag-1 | D2 PAM-1 | D2 ag-2 | D2 antag | D2 PAM-2
CSc1ncc2c(n1)-c1ccccc1N(Cc1ccccc1)S2(=O)=O | / | / | 0 | / | -6
O=C(NC1CC1)C1CCN(S(=O)(=O)c2ccc(Cl)cc2)CC1 | 1 | -5 | 0 | 32* | 6
C=CCn1c(C)cc(C(=O)CSc2nnc(-c3cccc(S(=O)(=O)N(CC)CC)c3)o2)c1C | -3 | -12 | 0 | -20 | 39*
C=CCNC(=O)CN1CCC(c2nc3cc(C)c(C)cc3[nH]2)CC1 | 0 | 1 | 0 | 22 | -9
CCN(CC(=O)NCc1ccc(Cl)cc1)Cc1cc(=O)n2ccsc2n1 | -3 | 5 | 0 | 14 | 6
COc1ccc(S(=O)(=O)NC2CCN(Cc3ccccc3)CC2)cc1NC(C)=O | 7 | -4 | -1 | 9 | -8
COc1ccc(C(=O)NCC(c2ccco2)S(=O)(=O)c2cccs2)cc1 (stereo unspecified) | / | / | 1 | / | -9
O=C(c1ccc(Cl)c(S(=O)(=O)N2CCCCC2)c1)N1CCCCC1 | -4 | -13 | 0 | -8 | -5
CCCCOC(=O)/C(=C/C=C/c1ccccc1)NC(=O)c1ccccc1 | 0 | -9 | 0 | 11 | /
O=C1C(=O)c2cccnc2-c2ncccc21 | 56* | ? | / | / | /
N#Cc1c(F)cccc1N1CCN(Cc2ccc3c(c2)OCO3)CC1 | -4 | -19 | 7 | 85* | -35
C#CCOCCOCCOCCNc1nc(N2CCN(C(=O)[C@H]([C@@H](C)CC)n3cc([C@@H](N)Cc4ccc(O)cc4)nn3)CC2)nc(N2CCN(C(=O)[C@H](CCCCN)n3cc([C@@H](N)CC(C)C)nn3)CC2)n1 | / | / | 0 | 4 | -3
Cc1cc(Nc2ccc(C)c(Cl)c2)n2nc(Cc3ccccc3)nc2n1 | / | / | 1 | / | -9
CCn1cc(C(=O)NCc2ccc(Cl)cc2)c(=O)c2cc(S(=O)(=O)N(C)C3CCCCC3)ccc21 | / | / | 0 | / | -4
O=C(NC1CCC(O)CC1)c1cc(Cl)c2c(c1)OCCO2 (stereo unspecified) | -2 | 3 | / | / | /
CN(c1nc2ccccc2[nH]c1=O)C1CCCCC1 | -4 | -7 | 1 | -25 | 10
Cc1ccc(N2CC(NC(=O)c3ccccc3Br)CC2=O)cc1 (stereo unspecified) | / | / | 1 | / | -3
CC(=O)N1CCc2cc(Br)cc(S(=O)(=O)N3CCC(C)CC3)c21 | / | / | -2 | / | 23
C=CCN(CC=C)S(=O)(=O)c1ccc(F)cc1 | -1 | 11 | 1 | 31* | -13
O=C(Nc1nncs1)C1CCCC1 | -4 | -3 | / | / | /
Clc1ccc(OCCN2CCCCC2)c(Cl)c1 | -2 | -27 | 0 | 72* | -21
CCCCCn1c(Sc2ccccc2)nc2c1c(=O)[nH]c(=O)n2C | -1 | -7 | 0 | 31* | 5
O=C(OCc1cc(=O)n2nc(C3CC3)sc2n1)c1ccc(F)cc1 | / | / | / | / | 21
CCCn1c(SCC(=O)NNC(=O)c2ccccc2)nnc1-c1cccnc1 | -3 | -16 | -2 | 32* | 4

High-throughput results from PubChem.
